Source: PubChem BioAssay AID651820 (National Center for Advancing Translational Sciences (NCATS), 2012)
“And” between values parts separate entries of the source, which are not always exact repeats. Equal entries are not always repeated. Hit rate of the full screen: of about 340,000 compounds, about 12,000 (3.5%) were called active. Where a call stands in place of a potency, no number is given. Inconclusive results (about 18%) are left out. Calls come from the whole dose curve; as a rule, active = well fitted inhibition curve with a large enough effect; inconclusive = small, poorly fitted or top-dose-only effect, or another doubt; inactive = no such curve, though single readings can be large or run the other way. This excerpt belongs to a sample that is enriched for actives. Where a structure was tested more than once in an assay, its records may differ in their call.

Assay: qHTS Assay for Inhibitors of Hepatitis C Virus (HCV)
Settings: Huh7.5.1 HCVcc-Cre infection, luciferase reporter, 44 h; series mostly up to 41.8 µM
How it was run: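 Compounds are dispensed onto cells plated 4 h earlier at 1,000 per well, with HCVcc-Cre virus (about 0.5 moi) added next. Following 44 h of culture, luminescent signal is measured for 15 sec after 15 min with substrate at room temperature.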
Potency is the fitted concentration of half-maximal effect.

| SMILES | Potency | activity change, negative = inhibition |
| --- | --- | --- |
| Cc1cccc(NC(=S)NC(=O)c2ccc(Br)o2)c1 | inactive |  |
| CN1CCC(N(C)C(=O)c2ccc(Cl)c(S(=O)(=O)Nc3ccc(Cl)cc3)c2)CC1 | inactive |  |
| CC(C)CCn1c(=O)c2c(nc3n2CCCN3Cc2ccccc2)n(C)c1=O | 11.2 µM (active) |  |
| CC(Cc1ccccc1)NCCC(c1ccccc1)c1ccccc1 (stereo not given) | 10 µM (active) |  |
| CCN(CC)C(=O)[C@H]1C[C@H](CC(=O)NCC23CC4CC(CC(C4)C2)C3)C(=O)N2CCc3c([nH]c4cc(CCC(=O)N(C)C)ccc34)[C@]12C |  | -5.73% [at 8.37 µM] (inactive) |
| CCOC(=O)N1CCN(Cc2nc3cc(NC(C)=O)ccc3n2C)CC1 | inactive |  |
| C=CC1C(OC2OC(CO)C(O)C(O)C2O)OC=C(C(=O)OC)C1CC1CC(=O)CC(CC(=O)CCc2ccc(O)cc2)O1 (stereo not given) | inactive |  |
| O=c1[nH]c(=S)[nH]c(O)c1/C=C1\C=Nc2ccccc21 | inactive |  |
| CC1CC(C)(C)CC2(C1)NC(=O)N(CC(=O)Nc1nccs1)C2=O (stereo not given) | inactive |  |
| CC(=O)NCCc1nc2cc(NC(=O)c3ccccc3)ccc2n1C | inactive |  |
| COc1ccc(OC)c(-c2csc(NC(=O)C3=NNC(=O)CC3)n2)c1 | 0.891 µM (active) |  |
| COC(=O)C1=CO[C@@H](O[C@@H]2O[C@H](CO)[C@@H](O)[C@H](O)[C@H]2O)C2C1C[C@H](O)[C@@H]2C (stereo not given in full) | 2.51 µM (active) |  |
| O=C1COc2ccc(C(=O)COC(=O)CCOc3ccccc3)cc2N1 | inactive |  |
| COc1cccc(-n2c(SCC(=O)NC3CCS(=O)(=O)C3)nc3ccccc3c2=O)c1 (stereo not given) | inactive |  |
| C[C@]12C=CC(=O)C=C1CC[C@@H]1[C@@H]2C(=O)C[C@@]2(C)[C@H]1CC[C@]2(O)C(=O)CO | inactive and 2.82 µM (active) |  |
| CC(NC(=O)COC(=O)c1ccc2ccccc2n1)c1ccccc1 (stereo not given) | inactive |  |
| COc1ccc(C2NCCCC2c2ccccc2)cc1 (stereo not given) | inactive |  |
| CC[C@]12c3[nH]c4ccc(OC)cc4c3CCN1C(=O)C(CC(=O)NCc1ccco1)C[C@@H]2C(=O)N1CCN(C(=O)C2CC2)CC1 (stereo not given in full) | inactive |  |
| O=C(/C=C/c1ccc(OCc2c(F)cccc2Cl)cc1)N1CCOCC1 | inactive |  |
| COc1cccc(/C(C)=N/Nc2ncc(Cl)cc2Cl)c1 | inactive |  |
| COc1ccc(-c2csc(NC(=O)COC(=O)c3ccc(Br)o3)n2)cc1 | inactive |  |
| Cc1onc(NC(=O)c2ccc([N+](=O)[O-])o2)c1Br | inactive |  |
| O=[N+]([O-])c1ccc(N2CCOCC2)cc1 | inactive |  |
| CCOC(=O)C1=CN(Cc2ccc(Br)cc2)S(=O)(=O)NC1C (stereo not given) | inactive |  |
| CC(C)(C)OC(=O)N[C@H](C(=O)OC(C)(C)C)c1ccc(Br)cc1 | inactive |  |

| SMILES | Potency | activity change, negative = inhibition |
| --- | --- | --- |
| CC1CCN(CCC(=O)Nc2ccccc2)CC1 | inactive |  |
| Cc1ccc(-c2nn(-c3ccccc3)cc2C(=O)NCCCN2CCCC2=O)cc1 | inactive |  |
| CCOc1ccc(N2C(=O)CSC2=NC#N)cc1 | inactive |  |
| Cc1cccc(NC(=O)CN2CCN(CC(=O)NCC3(N4CCCCC4)CCCCC3)CC2)c1C | inactive |  |
| COc1ccc(S(=O)(=O)N2CCOCC2)cc1NC(=O)Cc1coc2cc(C)ccc12 | inactive |  |
| O=S(=O)(Nc1ccc(-n2cnnn2)cc1)c1ccc(Cl)cc1 | inactive |  |
| CCN(C(=O)CSc1cccc[n+]1[O-])c1ccccc1 | inactive |  |
| COc1ccc2[nH]c3ccc(OC)cc3c2c1 | 25.1 µM (active) |  |
| O=C(COc1ccc([N+](=O)[O-])cc1)Nc1ccc(N2CCCC2)cc1 | inactive |  |
| COc1cc(Nc2nc3ccc(Cl)cc3n3cnnc23)cc(OC)c1OC | inactive |  |
| COCCCNC(=O)/C=C/c1ccc(OCc2c(F)cccc2Cl)cc1 | inactive |  |
| COCCN(C(=O)CC1CCCCC1)c1c(N)n(CC(C)C)c(=O)[nH]c1=O | inactive |  |
| Cc1cccc(C)c1Nc1nnc(SCC(=O)NCCCN2CCCC2=O)s1 | inactive |  |
| COc1cc(-n2c(=S)[nH]c3ccc(C)cc3c2=O)c(Cl)cc1Cl | 10 µM (active) |  |
| Cc1ccc(C)c(NC(=O)CN(C)C(=O)COc2ccc3ccccc3c2)c1 | inactive |  |
| CC1(C)C(=O)CCC2(C)C1=CCC1C2C(=O)CC2(C)C1CCC2(O)C(=O)CO (stereo not given) | inactive |  |
| COc1ccc(CCNC(=O)COC(=O)C2CCCCC2)cc1 | inactive |  |
| O=C(CCN1C(=O)c2ccccc2C1=O)Nc1ccncc1 | inactive |  |
| COc1cc(C=NNC(=O)c2cccnc2)ccc1OC(=O)c1ccccc1F | inactive |  |
| c1ccc(Nc2nc(-c3ccncc3)cs2)nc1 | 11.2 µM (active) |  |
| CC(C)CCn1c(CN(C)Cc2ccccc2)nc2c1c(=O)n(C)c(=O)n2C | inactive |  |
| COc1ccc2[nH]c(=S)cc(C)c2c1 | inactive |  |
| CC(OC(=O)C1CC(=O)N(Cc2ccccc2)C1)C(=O)Nc1ccccc1[N+](=O)[O-] (stereo not given) | inactive |  |
| COc1ccc(OC)c(-n2c(=S)[nH]c3cc(C(=O)N4CCCCC4)ccc3c2=O)c1 | inactive |  |
| C=CCC[C@@H](Cc1ccc(F)cc1)C(=O)O[C@H](CNC(=O)[C@H](CC=C)CC(=O)N(CCO)Cc1ccccc1)c1ccccc1 | 8.91 µM (active) |  |

| SMILES | Potency | activity change, negative = inhibition |
| --- | --- | --- |
| O=C(CCN1CCCCC1)NCC(=O)Nc1ccc(Br)cc1C(=O)c1ccccc1 | 10 µM (active) |  |
| COc1cc2[nH]c(=S)n(Cc3ccc(F)cc3)c(=O)c2cc1OC | inactive |  |
| COc1ccc(C(=O)CSc2nnc(-c3ccco3)o2)cc1 | inactive |  |
| O=C(Nc1ccccc1)N1CCC(C(=O)N2CCN(Cc3ccccc3)CC2)CC1 | inactive |  |
| COc1ccc(OC)c(NC(=O)c2sc3nc(C)cc(C)c3c2N)c1 | inactive |  |
| COc1ccc(CCNc2nc3ccc(C)cc3n3cnnc23)cc1OC | inactive |  |
| c1cnc(Nc2nc(-c3ccc4ccccc4c3)cs2)nc1 | inactive |  |
| O=C(COC(=O)c1ccccn1)NNC(=O)c1ccc([N+](=O)[O-])cc1 | inactive |  |
| COc1ccc(NC(=O)CCN2CCCC2)c(OC)c1 | inactive |  |
| O=C(COC(=O)CNS(=O)(=O)c1ccc(F)c(F)c1F)NC1CCCC1 | inactive |  |
| Cc1c(NS(=O)(=O)c2cc(C(=O)NCCc3ccc(F)cc3)cc(Cl)c2Cl)c(=O)n(-c2ccccc2)n1C | inactive |  |
| COC(=O)Cc1ccc(Oc2ncc(C(F)(F)F)cc2Cl)cc1 | inactive |  |
| C=CC[C@H](CC(=O)NCCO)C(=O)N[C@@H](COC(=O)[C@@H](CC=C)Cc1ccc(F)cc1)Cc1c[nH]c2ccccc12 | inactive |  |
| COc1ccc(-c2noc(CCC(=O)N3CCN(c4cccc(C)c4)CC3)n2)cc1 | inactive |  |
| O=C(NC(=S)Nc1ccc(Br)cc1F)C1CCCCC1 | inactive |  |
| COCCCn1c(SCC(=O)Nc2oc(C)c3c(C)n[nH]c(=O)c23)nc2sc3c(c2c1=O)CCC3 | inactive |  |
| COc1ccc(OCC(=O)Nc2ccc(N3CCC(C)CC3)cc2)cc1 | inactive |  |
| Cc1cc(C)c(C)c(S(=O)(=O)Nc2cccnc2)c1C | inactive |  |
| Cc1ccc(NC(=O)c2nc[nH]c2C(=O)N2CCCCC2)c(C(=O)c2ccccc2)c1 | inactive |  |
| COc1ccc(-c2nnc(SCC(=O)c3cccs3)o2)c(OC)c1 | inactive |  |
| COc1ccc(OC)c(Nc2nc3ccccc3n3cnnc23)c1 | 10 µM (active) |  |
| O=C1CC(c2ccccc2)C(=O)N2C(=O)CC(c3ccccc3)C(=O)N12 (stereo not given) | inactive |  |
| Cc1cccc(NC(=O)c2ccc([N+](=O)[O-])o2)c1 | 3.55 µM (active) |  |
| C=CC[C@H](CC(=O)OC(C)(C)C)C(=O)OC[C@H]1CCCN1C(=O)[C@H](CC=C)CC(=O)N(CCO)Cc1ccccc1 | inactive |  |
| CO[C@H]1[C@@H]2C=CO[C@@H](O[C@H]3O[C@@H](CO)[C@H](O)[C@@H](O)[C@@H]3O)[C@@H]2[C@@]2(CO)O[C@@H]12 | inactive |  |

| SMILES | Potency | activity change, negative = inhibition |
| --- | --- | --- |
| COc1ccc2[nH]c3c(c2c1)CCN[C@H]3C | inactive |  |
| COc1ccc(C(=O)NC2=NCCS2)c(OC)c1 | inactive |  |
| CCCCn1c(N)c(N(CCOC)C(=O)c2cccc(S(=O)(=O)N3CCCCC3)c2)c(=O)[nH]c1=O | inactive |  |
| CC(C)CN1CC(C)C(=O)N(c2ccccc2)C1=S (stereo not given) | inactive |  |
| COc1ccc(-n2c(C)cc(C(=O)CSc3nnc(-c4cccs4)o3)c2C)cc1 | 11.2 µM (active) |  |
| COc1cc(NC(=O)COC(=O)c2cc(S(=O)(=O)N3CCOCC3)ccc2F)cc(OC)c1 | inactive |  |
| COc1ccc(CN2C(CC(=O)Nc3cccnc3)c3ccc(C(F)(F)F)cc3S2(=O)=O)cc1 (stereo not given) | inactive |  |
| Cc1cccc(Nc2nc(-c3ccccc3)cs2)n1 | inactive |  |
| Cc1cc(F)ccc1S(=O)(=O)Nc1ccc(C(=O)N(C)Cc2ccco2)cc1 | inactive |  |
| O=C(CN1CCN(S(=O)(=O)c2ccc(Cl)s2)CC1)N1CCCCC1 | inactive |  |
| Cn1c(=O)n(CCc2ccccc2)c(=O)c2c1nc1n2CCCN1c1ccccc1 | inactive |  |
| Cn1c(CN2CCOCC2)nc2cc(NC(=O)c3ccc(Cl)cc3)ccc21 | 2.82 µM (active) |  |
| CCC(=O)c1ccc(OCC(=O)Nc2ccc(N3CCCCC3)cc2)cc1 | 11.2 µM (active) |  |
| Cc1ncoc1C(=O)NCCC(c1ccccc1)c1ccccc1 | inactive |  |
| CN(C)CCCNC(=O)/C=C/c1ccc(OCc2c(F)cccc2Cl)cc1 | 2.82 µM (active) |  |
| CCC1(C)COC(c2ccc(OC)c(OC)c2)OC1 (stereo not given) | inactive |  |
| O=C(CCN1c2ccccc2Sc2ccccc21)Nc1ccccc1 | 12.6 µM (active) |  |
| CC(=O)OCC(=O)C1(O)CCC2C3CC(C)C4=CC(=O)CCC4(C)C3C(O)CC21C (stereo not given) | inactive |  |
| COc1cccc(/C=N/Nc2ncc(C(F)(F)F)cc2Cl)c1O | 5.62 µM (active) |  |
| CC(Cc1ccccc1)C(=O)N(C)Cc1ccccc1 (stereo not given) | inactive |  |
| CCN(CC(=O)NC(C)C)C(=O)c1cc(S(=O)(=O)N2CCCCC2)ccc1N1CCCCC1 | inactive |  |
| Fc1ccccc1-c1cc2cc3c(cc2cn1)OCO3 | inactive |  |
| COc1ccc(OC)c(-c2csc(NC(=O)COC(=O)C3CC3)n2)c1 | 10 µM (active) |  |
| Cc1ccc(F)cc1NC(=O)CSCc1c(C)noc1C | inactive |  |
| COC(=O)c1cc(Oc2ccc(S(=O)(=O)N3CCOCC3)cc2[N+](=O)[O-])cc(C(=O)OC)c1 | inactive |  |
